# Hits are enriched below; roughly 4% of the tested compounds scored in any of these assays.
# ADAM10 inh: inhibitors of human ADAM10 | AID 720582 | O14672 | recombinant ADAM10, EDANS/DABCYL FRET peptide cleavage, 3 h | inhibition, % at 7 µM | 370,000 compounds, 0.62% hits;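 active = inhibition above a per-campaign cutoff equal to the mean of compounds falling between control-based bounds plus 3 SD, cut at about 20% in these data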
# GRIN3A LBD mod: modulators (binders) of human NR3A ligand-binding domain; NR3A LBD differential scanning fluorimetry, Tm shift; 0% = protein alone, 100% = glycine-bound protein; Tm shift relative to glycine control, % at 25 µM; 340,000 compounds, 2.5% hits; AID 1259313;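 active = melting temperature shift of at least 10% of the positive control shift, at one fixed dose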
# ADAM17 inh: inhibitors of human ADAM17. P78536. inhibition, % at 6.95 µM. 370,000 compounds, 0.83% hits. recombinant ADAM17, EDANS/DABCYL FRET peptide cleavage;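 active = inhibition above the mean of compounds lying between control limits plus 3 SD, set per campaign, cut at about 8.5% in these data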
# Target sequence (P78536 215-824 limits assumed): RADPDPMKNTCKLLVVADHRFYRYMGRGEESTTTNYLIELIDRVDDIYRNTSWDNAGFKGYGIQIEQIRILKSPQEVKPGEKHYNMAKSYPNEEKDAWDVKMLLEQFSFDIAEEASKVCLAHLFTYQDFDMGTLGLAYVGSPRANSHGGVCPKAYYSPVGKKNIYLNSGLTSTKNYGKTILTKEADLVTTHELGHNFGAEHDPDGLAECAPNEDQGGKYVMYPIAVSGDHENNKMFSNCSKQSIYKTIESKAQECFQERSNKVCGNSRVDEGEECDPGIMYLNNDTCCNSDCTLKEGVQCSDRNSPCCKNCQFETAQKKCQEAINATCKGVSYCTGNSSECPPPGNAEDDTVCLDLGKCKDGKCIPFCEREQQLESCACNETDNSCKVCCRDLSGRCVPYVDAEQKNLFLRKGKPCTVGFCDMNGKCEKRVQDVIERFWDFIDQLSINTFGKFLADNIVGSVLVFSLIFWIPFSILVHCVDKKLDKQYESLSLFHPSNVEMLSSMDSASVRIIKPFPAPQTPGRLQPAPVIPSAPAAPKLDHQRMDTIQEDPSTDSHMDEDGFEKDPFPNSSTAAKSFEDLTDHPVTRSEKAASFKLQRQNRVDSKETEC
# aDG glyco act: alpha-DG glycosylation activation. Pro5-aDG cells, alpha-DG glycosylation AlphaScreen (IIH6); 0% Pro5, 100% B10-LARGE cell signal. activation, % at 10 µM. 360,000 compounds, 0.22% hits. AID 624168;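 active = activation of at least 8% versus controls, or a plate z-score of at least 8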;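 note: Pro5 are CHO cells carrying HIG-tagged alpha-DG that lacks glycosylation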
# FAS TE block: FAS thioesterase (human) inhibition | 360,000 compounds, 0.67% hits | AID 602261 | inhibition, % at 15 µM | recombinant FAS-TE, OMFH fluorogenic substrate, fluorescence endpoint | P49327;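 active = compounds whose normalised, plate-corrected inhibition of enzyme fluorescence in the single-dose primary screen is 50% or more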
# ADAM10 confirm: human ADAM10 inhibition, confirmation; shares compounds with ADAM10 inh; ADAM10 QFRET peptide cleavage, EDANS fluorescence; inhibition, % at 6.95 µM; 2,100 compounds, 1% hits; AID 743208;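 active = inhibition above about 20% chosen separately for each screening run, limit read from the data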
# ADAM17 counter: ADAM17 inhibition, counter-screen for ADAM10 exosite hits. inhibition, % at 6.95 µM. 2,100 compounds, 0.5% hits. ADAM17 QFRET peptide cleavage, EDANS fluorescence. shares compounds with ADAM10 inh;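 active = mean triplicate inhibition above the solvent-only control wells' mean plus 3 SD, cut at about 12% in these data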
# ADAM10 counter: counter-screen for ADAM17 exosite inhibitors: inhibitors of human ADAM10 | recombinant ADAM10, EDANS/DABCYL FRET peptide cleavage, 3 h | 2,900 compounds, 47% hits | shares compounds with ADAM17 inh | inhibition, % at 6.95 µM;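 active = mean inhibition over the triplicate runs exceeds the activity threshold set in the earlier primary screen, cut at about 20% in these data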
# ADAM17 confirm: human ADAM17 inhibition, confirmation. inhibition, % at 6.95 µM. shares compounds with ADAM17 inh. AID 743257. recombinant ADAM17, EDANS/DABCYL QFRET peptide cleavage. 2,900 compounds, 65% hits;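 active = mean inhibition across replicates above the hit cutoff set in the primary screen, cut at about 8.5% in these data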
# Hits are given with their value; i = inactive; nt = no result shown.
SMILES,ADAM10 inh,GRIN3A LBD mod,ADAM17 inh,aDG glyco act,FAS TE block,ADAM10 confirm,ADAM17 counter,ADAM10 counter,ADAM17 confirm
CC1=C(C(=O)Nc2cccc(C(=O)NC3CCCCC3C)c2)SCCO1 (stereo not given),i,i,i,i,i,nt,nt,nt,nt
C=CC[C@@H](CC(=O)N(CCO)Cc1ccccc1)C(=O)N[C@H](COC(=O)[C@@H](CC=C)Cc1ccc(F)cc1)Cc1c[nH]c2ccccc12,39.4,i,14.0,i,i,i,i,46.4,24.7
C[C@@H](OC(=O)c1[nH]cnc1C(=O)NCc1ccc(CNC(=O)OC(C)(C)C)cc1)c1ccccc1,39.9,i,25.3,i,i,i,i,22.2,11.5
CCC1(c2ccccc2)NC(=O)N(CC(=O)Nc2ccc(S(=O)(=O)N3CC(C)CC(C)C3)cc2)C1=O (stereo not given),21,i,10,i,i,i,i,48,24
CN(CCO)S(=O)(=O)c1ccc2c(c1)C(=NO)c1cc(S(=O)(=O)N(C)CCO)ccc1-2,i,i,i,i,i,nt,nt,nt,nt
Cc1ccc(S(=O)(=O)Nc2ccc3ccccc3c2)cc1,24,i,17,i,i,i,i,i,i
CCc1nc2ccc(C(=O)NCc3ccc4c(c3)OCO4)cn2c1N(C)Cc1ccc(OC)cc1,29.7,nt,18.7,i,i,i,i,23.9,14.8
CCOC(=O)CCCNC(=O)CCNC(=O)c1ccc(OCCC(C)C)cc1,i,i,i,i,i,nt,nt,nt,nt
OC(c1ccc(Cl)c(Cl)c1)c1ncc(-c2ccccc2C(F)(F)F)[nH]1 (stereo not given),22,nt,10,i,i,i,i,nt,nt
CCN(c1ccccc1)S(=O)(=O)c1cc(C(=O)OC(C)C(=O)Nc2ccc3c(c2)OCCO3)ccc1C (stereo not given),27.5,i,15.1,i,i,i,i,i,13.1
COc1ccc(NC(=O)C2(C)Cc3c(-c4cccc(C(F)(F)F)c4)ccnc3O2)cn1 (stereo not given),25.8,nt,12.1,i,i,i,i,i,11.8
CC(C)NC(=O)c1ccc(-c2ccccc2C(F)(F)F)o1,i,i,i,i,i,nt,nt,nt,nt
Cc1cccc(NS(=O)(=O)c2cc(C(=O)NCCC3=CCCCC3)ccc2Cl)c1,21.1,i,8.7,i,i,i,i,21.4,11.7
Cc1ccc(NC(=O)CN2C(=O)N/C(=C/c3ccc(C)s3)C2=O)cc1,i,i,i,i,i,nt,nt,nt,nt
COC(=O)c1cc2cc(NS(=O)(=O)c3ccc(C)cc3)ccc2s1,28,i,15,i,i,i,i,i,10
CCOc1ccc(-c2[nH]ncc2Oc2cccc(OC)c2)c(O)c1,24,i,11,i,i,i,i,35,20
COc1cccc(C=NN(C)c2c([N+](=O)[O-])cc(C(F)(F)F)cc2[N+](=O)[O-])c1O,24,nt,12,i,i,i,i,27,16
Nc1cc(Br)cc2c1[nH]c(=O)c1ccccc12,i,nt,i,i,i,nt,nt,nt,nt
Cc1cc(O)c(/C=N/Nc2cccc(Cl)c2)c(=O)o1,i,i,i,i,i,nt,nt,nt,nt
CCCCCCNC(=O)O[C@H]1Cn2c(=O)n(CCCCCC)c(=O)n2[C@@H]2CN(S(=O)(=O)c3ccc(C)cc3)C[C@]12O,20,nt,11,i,i,i,i,40,22
CCOc1ccccc1NC(=O)COC(=O)C(CC)c1ccccc1 (stereo not given),21.7,i,11.4,i,i,i,i,i,i
Nc1nc2ccc(C(=O)Nc3ccccc3)cc2s1,i,i,i,i,i,nt,nt,nt,nt
Cc1ccc(NC(=O)C(=O)Nc2ccccn2)cc1,i,i,i,i,i,nt,nt,nt,nt
C=CCn1c(CCSCc2ccccc2)n[nH]c1=S,i,i,i,i,i,nt,nt,nt,nt
O=C(NC1CCCCC1)c1ccc2ccccc2c1,i,nt,i,i,i,nt,nt,nt,nt
SMILES,ADAM10 inh,GRIN3A LBD mod,ADAM17 inh,aDG glyco act,FAS TE block,ADAM10 confirm,ADAM17 counter,ADAM10 counter,ADAM17 confirm
O=C(Nc1ccc(C(F)(F)F)cc1[N+](=O)[O-])O[C@H]1[C@H](Cc2ccccc2)NS(=O)(=O)[C@H]2C[C@@H]3C=C[C@]12O3,29,i,14,i,i,i,i,i,i
CCOc1ccc(CSCCNC(=S)Nc2ccc(OC)cc2)cc1,i,i,i,i,i,nt,nt,nt,nt
Cc1ccc(-c2cc(-c3ccccc3Cl)[nH]n2)c(O)c1,24.2,12.2,9.5,i,i,i,i,i,9.1
C[C@H](NC(=O)c1nc[nH]c1C(=O)NC(c1ccccc1)c1ccccc1)C(=O)OC(C)(C)C,24,i,14,i,i,i,i,43,24
C=CCC[C@H](Cc1ccc(F)cc1)C(=O)OC[C@H](Cc1c[nH]c2ccccc12)NC(=O)[C@H](CC=C)CC(=O)N(CCO)Cc1ccccc1,24.4,i,11.9,i,i,i,i,36.2,17.6
CC(C)NC(=O)C1(C)CSCC(=O)N1C1CCN(Cc2ccccc2)CC1 (stereo not given),i,nt,i,i,nt,nt,nt,nt,nt
O=C(c1ccc(C(F)(F)F)cc1)N1CCC(=O)N([C@H](COCc2ccc(C(F)(F)F)cc2)Cc2ccccc2)CC1,28,nt,12,i,i,i,i,28,16
NC(=O)[C@@H]1CC2(CC(c3cccc(NC(=O)CC(c4ccccc4)c4ccccc4)c3)=NO2)CN1C(=O)c1ccc(Cl)cc1 (stereo not given in full),23,i,11,i,i,i,i,45,21
CC(CCc1ccccc1)NC(=O)CCNC(=O)c1ccccc1Cl (stereo not given),i,i,i,i,i,nt,nt,nt,nt
CN(C(=O)COC(=O)c1cccc(S(=O)(=O)N2CCCCC2)c1)C1CCS(=O)(=O)C1 (stereo not given),i,i,i,i,i,nt,nt,nt,nt
Nc1cc(Cl)ccc1Oc1ccc2ccccc2c1,29,i,17,i,i,i,i,i,12
COc1ccc(C2CC(c3ccccc3)=NN2c2ccc(C(N)=O)cc2)cc1 (stereo not given),i,i,i,i,i,nt,nt,nt,nt
Cc1ccc2cc(CN(CC3CCCO3)C(=S)NCc3ccco3)c(=O)[nH]c2c1 (stereo not given),i,i,i,i,i,nt,nt,nt,nt
